# Measurements as given in PubChem BioAssay AID624300 (Southern Research Specialized Biocontainment Screening …, 2012).
# The whole screen tested about 2,400 compounds, of which about 360 (15%) were called active. The list is a sample of the results. Entries with a potency or affinity are not part of this list. A number with no mark means an inactive call.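 The calls were made as follows: active = viability falls under 70% at one or more tested concentrations, taken as toxicity; inactive = viability stays over 70% at every dose.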
# Experiment: HeLa cell cytotoxicity, dose response, cytotoxicity control for MgcRacGAP inhibitor project (AID 624300);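 also: 100% = median of untreated control wells on the same plate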
# Conditions: CellTiter-Glo luminescence, 24 h; series mostly up to 100 µM; viability: at the top concentration
row,SMILES,viability
1,C[C@]12CC[C@H]3C(=CCc4cc(O)ccc43)[C@@H]1CCC2=O,93%
2,CC1CCC/C(=C\c2ccc(O)cc2)C1=O (stereo not drawn),99.8%
3,CN(C)c1ccc(/C=C2/NC(=O)NC2=O)cc1,94.4%
4,O=C1NC(=S)NC1=Cc1ccc(O)cc1,91.2%
5,CCOc1ccccc1NC(=O)C(NCC1(N2CCCCC2)CCCCC1)c1ccccc1 (stereo not drawn),88.3%
6,O=C(NC(=S)Nc1cccc2c(O)cccc12)c1ccco1,97.7%
7,O=C(Nc1cc(Br)c(O)c(Br)c1)c1cccc(NC(=O)c2ccco2)c1,96.2%
8,Brc1csc(C=Nc2ccc3c(c2)OCCOCCOCCOCCO3)c1,103%
9,CCN(CC)c1ccc(/C=N/NC(=O)OC)c(O)c1,96.8%
10,Cc1ccccc1C(=O)Nc1ccc(N2CCCC2)cc1,102%
11,COc1ccc(C(=O)/C=C/c2ccc(O)cc2)cc1,110%
12,COC(=O)c1ccc(CNC(=O)COC(=O)/C=C/c2ccc(O)c(OC)c2)cc1,97.8%
13,COC(=O)c1ccc(NC(=S)Nc2ccc(O)cc2)cc1,105%
14,COCCCNC(=S)N1CCN(Cc2ccc3c(c2)OCO3)CC1,92.5%
15,O=C(CC(c1ccccc1)c1ccccc1)Nc1ccc(O)cc1,90.4%
16,CCOC(=O)C1CCCN(C2=NC(=O)/C(=C/c3ccc(O)c(OCC)c3)S2)C1 (stereo not drawn),97.8%
17,CCN(CC)S(=O)(=O)c1cccc(-c2n[nH]c(=S)n2/N=C/c2ccc(OC(F)F)cc2)c1,84%
18,Nc1ccc(N2CCCC2)c(S(=O)(=O)Nc2cccc(C(F)(F)F)c2)c1,83.9%
19,COc1ccc2c(c1)-c1nc(/N=C/c3c(O)ccc4ccccc34)sc1CC2,97.4%
20,O=C(CN1C(=O)c2ccccc2S1(=O)=O)c1ccc(O)c(O)c1,95.9%

row,SMILES,viability
1,C=CCn1c(SCC(=O)c2ccc(O)c(O)c2)nnc1-c1cccc(Cl)c1,101%
2,CC1Cc2ccccc2N1C(=O)CNCCCN(C)C (stereo not drawn),110%
3,CN(C)C(=S)N=c1ssc(=S)n1Cc1ccccc1,118%
4,COc1ccc(NC2CCCN(C(=O)c3csc(C)n3)C2)cc1 (stereo not drawn),112%
5,C#CCOCCOCCOCCNc1nc(N2CCN(C(=O)[C@H](CCCCN)n3cc(CN)nn3)CC2)nc(N2CCN(C(=O)[C@H](CCC(=O)O)n3cc([C@@H](N)CCCCN)nn3)CC2)n1,108%
6,C#CCOCCOCCOCCNc1nc(N2CCN(C(=O)[C@H](CCCCN)n3cc(CN)nn3)CC2)nc(N2CCN(C(=O)[C@H](CCCCN)n3cc(CN)nn3)CC2)n1,101%
7,Cc1ccc(CCNc2ccc3ccccc3c2)cn1,93.3%
8,COc1cc(/C=C/CN2CCN(CCC(C)C)C(CCO)C2)ccc1O (stereo not drawn),104%
9,Nc1ccccc1Sc1ccc(C(=O)c2ccccc2C(=O)O)cc1[N+](=O)[O-],94%
10,COc1ccc(NC2CCCN(C(=O)CCc3cn[nH]c3)C2)cc1 (stereo not drawn),106%
11,COc1cccc(C(=O)Nc2cc3c(cc2N2CCCC2)n(C)c(=O)n3C)c1,85.1%
12,CCn1c(=O)n(CC)c2cc(N3CCCC3)c(NC(=O)c3ccccc3)cc21,93.1%
13,CN=Cc1cc(-c2ccccc2)sc1O,95.9%
14,COc1cc(/C=N/NC(=O)C(C)Nc2n[nH]c(=O)[nH]c2=O)ccc1O (stereo not drawn),96.5%
15,COc1ccc(CN2CCN(c3ccccn3)CC2)c(OC)c1C,94%
16,COc1ccccc1OCC#CCn1ccnc1,94.7%
17,COc1cc(C2C(=O)c3ccccc3C2=O)ccc1O,102%
18,COc1cc(/C=N/N2C(=O)c3ccccc3C2=O)ccc1O,92.9%
19,Oc1ccc(/C=N/NC(=S)NCCN2CCOCC2)c(O)c1,91.6%
20,Clc1ccc(CNc2ccc(N3CCN(Cc4ccccc4)CC3)cc2)cc1,87.6%

row,SMILES,viability
1,CC(=O)N1CCN(c2ccc(NCc3ccc(F)cc3)cc2)CC1,97.8%
2,CSCCOC(=O)C1=C(C)Nc2ccc(C)cc2S1,111%
3,COc1cc(/C=N/n2c(-c3cc(C)[nH]n3)n[nH]c2=S)cc(OC)c1O,104%
4,COc1cc(OC)c2cc[nH]c2c1,99.2%
5,C[n+]1c(-c2ccccc2)cc2c(=Cc3ccc([N+](=O)[O-])cc3)c3ccccc3n21,88.6%
6,COc1cc(C=C2C(=O)c3ccccc3C2=O)cc(OC)c1OC,97.8%
7,CCOC(=O)c1sc(=S)[nH]c1C,95.2%
8,c1cc(CNc2ccc3c(c2)OCO3)ccn1,96.6%
9,COc1cccc(CN2CCN(Cc3cccc(Oc4ccccc4)c3)CC2)c1OC,83.3%
10,CC1(C)CC(=O)C(C(C2=C(O)CC(C)(C)CC2=O)c2cccs2)C(=O)C1 (stereo not drawn),100%
11,COc1ccccc1NS(=O)(=O)c1cc(N)ccc1N1CCCC1,89.7%
12,Cc1sc2ncnc(N/N=C/c3ccc(O)cc3)c2c1C,95.2%
13,COc1ccc(/C=N/Nc2ccccn2)cc1O,90.9%
14,COc1cc(/C=C/C(=O)OCC(=O)Nc2ccc(S(=O)(=O)N3CCCC3)cc2)ccc1O,94.6%
15,NC(=O)N/N=C/c1ccc(N2CCOCC2)s1,92.3%
16,CNC(=S)N/N=C/c1ccc(N2CCOCC2)s1,87.5%
17,COc1cc(/C=N/n2cnnc2)ccc1OC(=O)c1ccncc1,106%
18,CSc1nc(=S)c2[nH]c(=S)[nH]c2[nH]1,101%
